Data on 18 compounds can be found in PubChem BioAssay.

Test [1] deals with XIP peptide (Xip251-270) binding. Nature of the test: small-molecule binders of XIP peptide, primary screen, biochemical, small-molecule microarray, fluorescence 635/667 nm, 0.1 µg/mL protein (AID 1182). The settings on record: fluorescent protein binding, 635 nm, higher = more signal, called active from +8 up or from −8 down.
In test [2] the test system is XIP peptide (Xip251-270). The test can be described thus: small-molecule binders of XIP peptide, primary screen, biochemical, small-molecule microarray, fluorescence 635/667 nm, 0.5 µg/mL protein (AID 1183). Conditions: small-molecule microarray binding, fluorescence 635 nm; higher = more signal.
Test [3] can be described thus: Plasmodium falciparum growth inhibition, primary screen, strain 3D7, DAPI fluorescence, 100 nL (AID 1184).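 Also: parasites grown inside human red blood cells in medium with human serum.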 Conditions: P. falciparum 3D7 growth, 3 d, higher = more signal.
Test [4] concerns the target Homeobox protein Hox-A13 (Mus musculus) (UniProt Q62424). Nature of the test: inhibitors of HoxA13-DNA binding, primary screen, biochemical, fluorescence polarization, labeled oligonucleotide (AID 1185). The settings on record: 15 min, higher = more signal, called active from +8 up or from −8 down. (In general: Fluorescence polarisation rises when a labelled molecule tumbles more slowly, as on binding a larger partner.)

Test [5] in a line: inhibitors of hydroxyurea-induced Chk1 phosphorylation, primary screen, imaging, HeLa, phospho-Chk1 antibody, percent positive cells (AID 1186). Conditions: hydroxyurea-induced phospho-Chk1 immunofluorescence imaging, higher = more signal.
Test [6] in a line: inhibitors of hydroxyurea-induced Chk1 phosphorylation, primary screen, imaging, HeLa, phospho-Chk1 nuclear intensity (AID 1187). Conditions: hydroxyurea-induced phospho-Chk1 immunofluorescence imaging, higher = more signal.

SMILES strings stand for the structures. Calls of active or inactive are those of the source. Unless noted, no rule for the calls is given here.

Homeobox protein Hox-A13 (Mus musculus), sequence (Q62424 whole entry, looked up): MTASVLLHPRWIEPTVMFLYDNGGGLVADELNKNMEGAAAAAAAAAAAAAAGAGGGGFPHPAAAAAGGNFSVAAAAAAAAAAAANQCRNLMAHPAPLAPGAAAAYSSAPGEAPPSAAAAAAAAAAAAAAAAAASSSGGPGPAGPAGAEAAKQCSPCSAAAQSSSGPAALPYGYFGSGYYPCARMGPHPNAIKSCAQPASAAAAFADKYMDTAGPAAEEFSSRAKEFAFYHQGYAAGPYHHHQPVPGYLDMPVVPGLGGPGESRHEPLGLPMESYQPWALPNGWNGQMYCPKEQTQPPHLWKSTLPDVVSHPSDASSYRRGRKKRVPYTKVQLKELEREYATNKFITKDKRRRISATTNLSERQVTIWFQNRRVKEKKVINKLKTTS

Turning to `C=CCC(OC(C)=O)[C@@H]1[C@@H](N(Cc2ccc(-c3cccc(C(F)(F)F)c3)o2)C(=O)c2cccc3ccccc23)c2cc(OCCCO)ccc2N1C(=O)Cc1ccc2ccccc2c1` (stereo partly drawn), the composite z-score is -0.16 (inactive) in test [1] and 0.0499 in test [2]. The z-score in test [3] was -1.78; in test [4], -3.09 (inactive); in test [5], 0.233 (inactive); in test [6], 0.504 (inactive).

Turning to `CCCC(=O)N(CCc1c[nH]c2ccccc12)[C@@H]1CC(C(=O)NCCO)=C[C@H](Oc2c(I)cc(CO)cc2OC)[C@H]1O`, the composite z-score was -0.131 (inactive) in test [1] and 0.289 in test [2]. Moreover, the z-score in test [3] is -0.373; in test [4] it was -7.89 (inactive); in test [5], -1.51 (inactive); in test [6], -2.68 (inactive).

Take `CC[C@@H]1C=C(C(=O)O)[C@H](c2ccc(C)cc2)N1S(=O)(=O)c1ccc(C)cc1`: the composite z-score in test [1] is -0.143 (inactive); in test [2], 0.468. Further, the z-score in test [3] was 1.14; in test [4] it was -1.69 (inactive); in test [5], 0.723 (inactive); in test [6], 0.909 (inactive).

In the case of `CCCCCCc1nc(-c2ccc(-c3ccc(Cl)c(Cl)c3)o2)cc2c1[Si](C(C)C)(C(C)C)O[C@H]2c1ccccc1`, the composite z-score is 2.93 (inactive) in test [1] and 0.393 in test [2]. The z-score in test [3] is -1.3; in test [4], -1.4 (inactive); in test [5] it was -0.682 (inactive); in test [6], -0.449 (inactive).

Turning to `O=C1NC(=O)C2C1C=CC(C(O)C1CC=CCC1)N2Nc1ccccn1` (stereo not drawn), the composite z-score in test [1] is 0.467 (inactive); in test [2], 0.362. Further, the z-score is 0.45 in test [3], -0.315 (inactive) in test [4], 0.113 (inactive) in test [5] and -0.22 (inactive) in test [6].

On to `[N-]=[N+]=Nc1ccccc1C[C@]1(C(=O)NCC(O)CO)N=C(c2ccc(OCCCO)cc2)O[C@H]1c1ccccc1` (stereo partly drawn), for which the composite z-score was 0.474 (inactive) in test [1] and 0.511 in test [2]. The z-score in test [3] was -1.9; in test [4], -5.96 (inactive); in test [5], 0.178 (inactive); in test [6], -0.365 (inactive).

On to `CC(C)CNC(=O)[C@@]1(Cc2ccccc2I)c2ccccc2C(=O)N(Cc2ccccc2C(F)(F)F)[C@H]1c1ccc(CO)cc1`, for which the composite z-score in test [1] was 1.43 (inactive); in test [2], 0.875. The z-score in test [3] is -0.538; in test [4], -1.78 (inactive); in test [5] it was 0.172 (inactive); in test [6], 0.345 (inactive).

As to `O=C(O)C1N=C(c2ccc(OCCCO)cc2)N(c2ccccc2)O1` (stereo not drawn), the composite z-score in test [1] is 1.77 (inactive); in test [2], 0.852. The z-score is -0.112 in test [3], -2.98 (inactive) in test [4], -0.259 (inactive) in test [5] and -0.229 (inactive) in test [6].

Regarding `CC(C)[Si](C#CCCCC#N)(Oc1ccccc1Br)C(C)C`, the values for the composite z-score in test [1] and in test [2] were 0.983 (inactive) and -0.0206, respectively. Moreover, the z-score in test [3] is 0.306; in test [4], -1.08 (inactive); in test [5], 0.365 (inactive); in test [6], 0.0882 (inactive).

`COc1ccccc1CN1C(=O)c2ccccc2[C@@H](C(=O)NCc2ccccc2)[C@@H]1c1ccc(CO)cc1`: the composite z-score in test [1] is 0.737 (inactive); in test [2], 0.785. The z-score was -1.45 in test [3], -1.22 (inactive) in test [4], -0.295 (inactive) in test [5] and -0.0433 (inactive) in test [6].

As for `COCCOC(=O)N1C(=O)[C@@]2(c3ccccc31)[C@H](C(N)=O)[C@H]1C(=O)O[C@H](c3ccccc3)[C@H](c3ccccc3)N1[C@@H]2c1ccc(O)cc1`, the composite z-score was -0.114 (inactive) in test [1] and 0.726 in test [2]. For the same compound, the z-score is 0.373 in test [3], -4.73 (inactive) in test [4], -0.0504 (inactive) in test [5] and -0.194 (inactive) in test [6].

Regarding `COc1ccc(-c2cc3c(c(Cc4ccccc4)n2)[Si](C(C)C)(C(C)C)OC3)cn1`, the composite z-score in test [1] was 0.684 (inactive); in test [2] it was -0.342. The z-score was -2.79 in test [3], -2.5 (inactive) in test [4], -0.24 (inactive) in test [5] and -0.828 (inactive) in test [6].

On to `OB1C=CCC(CCc2ccccc2)O1` (stereo not drawn), for which the figures for the composite z-score in test [1] and in test [2] were -1.15 (inactive) and 0.965, respectively. Further, the z-score in test [3] was -0.355; in test [4] it was -2.13 (inactive); in test [5] it was -0.591 (inactive); in test [6], -0.212 (inactive).

On to `CC(C)OC(=O)C=C1C[C@@H](c2cccc(Cl)c2)O[C@@H](c2cccc(Cl)c2)O1`, for which the composite z-score in test [1] was 0.262 (inactive); in test [2], -0.226. Further, the z-score in test [3] is -0.642; in test [4], -2.09 (inactive); in test [5], 0.193 (inactive); in test [6], -0.0046 (inactive).

Take `O=C1NC(=O)C2C1C=CC(C(O)c1ccc(I)cc1)N2Nc1ccccn1` (stereo not drawn): the composite z-score was 0.932 (inactive) in test [1] and 0.457 in test [2]. Besides, the z-score in test [3] was 1.04; in test [4], -1.85 (inactive); in test [5], 0.955 (inactive); in test [6], 0.534 (inactive).

Consider `COC(=O)[C@@]1(Cc2ccc(OC)cc2)[C@H]2c3cc(C(=O)N4CCCC4)n(CCc4ccc(O)c(O)c4)c3C[C@H]2CN1C(=O)c1ccccc1`, for which the composite z-score in test [1] is 1.75 (inactive); in test [2] it was 0.83. The z-score was -1.62 in test [3], -6.01 (inactive) in test [4], 0.264 (inactive) in test [5] and 0.379 (inactive) in test [6].

For `O=C1NC(=O)C2C1C=CC(C(O)c1ccc(I)cc1)N2Nc1ccc(Cl)cc1Cl` (stereo not drawn), the composite z-score is 0.9 (inactive) in test [1] and 0.284 in test [2]. For the same compound, the z-score in test [3] was 0.692; in test [4] it was -3.94 (inactive); in test [5] it was 0.0215 (inactive); in test [6], 0.33 (inactive).

Consider `O=C1N(CCS(=O)(=O)c2ccccc2)c2ccccc2[C@@H]2OC(c3ccc(OCCCO)cc3)=N[C@]12Cc1ccccc1`, for which the results for the composite z-score in test [1] and in test [2] were 0.395 (inactive) and 0.639, respectively. For the same compound, the z-score in test [3] was -2.17; in test [4] it was -1.41 (inactive); in test [5], -0.522 (inactive); in test [6], -0.825 (inactive).
